Records with an inconclusive call do not appear. Activity calls are given as the source filed them. How the source made its calls, unless noted: active means hit-call score of the fitted dose curve at least 0.9, where 1 is the maximum; inactive means score below 0.9.

What is called AC50 is the concentration giving half of the maximal activity seen.

The test system of the first experiment is SRY-box transcription factor 2 (SOX2) Protein Expression, Deisenroth Lab, SOX2 (gene 6657). The experiment can be described thus: CCTE_Deisenroth_DEVTOX-GLR_Endo_SOX2: CCTE's DevTox GLR-Endo Assay Evaluation of SRY-box transcription factor 2 (SOX2) Protein Expression, Deisenroth Lab (AID 2284412; active means hit-call score of the fitted dose curve at least 0.9, where 1 is the maximum). How it is done: CCTE_Deisenroth_DEVTOX-GLR_Endo assay is a cell-based, multiplex-readout assay that uses RUES2-GLR, a human pluripotent cell line, with measurements taken at 48 hours after chemical dosing in a 384-well microplateCCTE_Deisenroth_DEVTOX-GLR_Endo_SOX2 is 1 of 4 assay components calculated from the CCTE_Deisenroth_DEVTOX-GLR_Endo assay and it measures the percentage of cells in an ectoderm state. Using a type of inducible fluorescent protein reporter, gain-of-signal activity can be used to understand changes in gene expression with fluorescent microscopy. The percentage SOX2+ cells are determined by calculating the number of SOX2+ cells divided by the cell count. To generalize the intended target to other relatable targets, this assay component is annotated to the transcription factor intended target family, where the subfamily is SRY-related HMG-box.Data from the assay component CCTE_Deisenroth_DEVTOX-GLR_Endo_SOX2 was analyzed as 1 assay endpoint. The endpoint is the percent SOX2+ cell population minus the 0.2% DMSO control in the CCTE_Deisenroth_DEVTOX-GLR_Endo assay. Furthermore, this assay endpoint can be referred to as a secondary readout, because this assay has produced multiple assay endpoints where this one serves as a measure of ectoderm differentiation.
(§1) All assay protocols are aligned to the DevTox GLR-Endo assay workflow. Cells are seeded into 384-well microplates for 24 hours prior to initiating differentiation in defined media for a total duration of 48 hours. A total of two chemical exposures are administered in 24-hour intervals during the 48-hour differentiation period. At the assay termination point, cells are fixed and stained with a fluorescent dye demarcating the nucleus. High-content imaging is used to acquire brightfield and fluorescent channel images across 5 fields per well. Cell identification and mean biomarker fluorescence intensities are calculated with image analysis software to determine the total cell counts for viability assessment and the biomarker expression frequency for each lineage-dependent assay. A typical experimental design tests a 10-point concentration series (1 nM - 200 uM) for 28 compounds in single technical replicate. Assay plate controls include non-differentiated pluripotent cells (baseline control), lineage-specific differentiated cells (differentiation control), and DMSO solvent exposed differentiated cells (solvent control). Experiments typically comprise a minimum of four experimental replicates (n=4).
In the case of `c1cc(-c2cnn3cc(-c4ccc(OCCN5CCCCC5)cc4)cnc23)ccn1`, the AC50 was 30.1 µM (active).
Regarding `COc1ccc2[nH]c([S@@](=O)Cc3ncc(C)c(OC)c3C)nc2c1`, the AC50 is 83.8 µM (active).
For the compound `Oc1cc(O)c2c(c1)O[C@H](c1ccc(O)c(O)c1)[C@@H](O)C2`, the compound was classed as inactive.

The subject of the next experiment is SRY-box transcription factor 17 (SOX17) Protein Expression, Deisenroth Lab, SOX17 (gene 64321). The experiment can be described thus: CCTE_Deisenroth_DEVTOX-GLR_Endo_SOX17: CCTE's DevTox GLR-Endo Assay Evaluation of SRY-box transcription factor 17 (SOX17) Protein Expression, Deisenroth Lab (AID 2284413). The method in brief: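 RUES2-GLR human pluripotent cells were seeded 24 h, then differentiated toward endoderm for 48 h with two chemical exposures 24 h apart (10-point series, 1 nM - 200 uM). Nuclei-stained fixed cells were imaged; endpoint is percent change in SOX17+ cells versus 0.2% DMSO.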
For `c1cc(-c2cnn3cc(-c4ccc(OCCN5CCCCC5)cc4)cnc23)ccn1`, the AC50 was 24.1 µM (active).
`COc1ccc2[nH]c([S@@](=O)Cc3ncc(C)c(OC)c3C)nc2c1`: the AC50 is 33.8 µM (active).
Same read-out and setting: the figure for `Oc1cc(O)c2c(c1)O[C@H](c1ccc(O)c(O)c1)[C@@H](O)C2` is 146 µM (active); for `Nc1cccc2c1C(=O)N(C1CCC(=O)NC1=O)C2=O` (configuration not stated) it is 0.0587 µM (active).

Another experiment relates to Brachyury (BRA) Protein Expression, TBXT (gene 6862). The experiment can be described thus: CCTE_Deisenroth_DEVTOX-GLR_Endo_BRA: CCTE's DevTox GLR-Endo Assay Evaluation of Brachyury (BRA) Protein Expression, Deisenroth Lab (AID 2284417). The method in brief: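 RUES2-GLR pluripotent cells differentiated 48 h with two chemical exposures 24 h apart, 10-point range 1 nM - 200 uM. Percentage of BRA+ cells per total count by high-content imaging, minus 0.2% DMSO control.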
For the compound `c1cc(-c2cnn3cc(-c4ccc(OCCN5CCCCC5)cc4)cnc23)ccn1`, the AC50 is 1.44 µM (active).
For `COc1ccc2[nH]c([S@@](=O)Cc3ncc(C)c(OC)c3C)nc2c1`, the AC50 is 70.6 µM (active).
Consider `Oc1cc(O)c2c(c1)O[C@H](c1ccc(O)c(O)c1)[C@@H](O)C2`, for which the AC50 is 0.000133 µM (active).
On the same count and under the same terms, the figure for `Nc1cccc2c1C(=O)N(C1CCC(=O)NC1=O)C2=O` (configuration not stated) is 29.5 µM (active).

System in a further experiment: not listed separately
Put plainly: CCTE_Deisenroth_DEVTOX-GLR_Endo_CellCount: Viability Assessment in CCTE's DevTox GLR-Endo Assay, Deisenroth Lab (AID 2284420). The procedure, abridged:
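Percent change in nuclear-stain cell counts versus 0.2% DMSO, from high-content imaging over 5 fields per well. Over a 48 h endoderm differentiation, RUES2-GLR cells received two doses 24 h apart across a 1 nM–200 uM series, with n=4.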
As for `c1cc(-c2cnn3cc(-c4ccc(OCCN5CCCCC5)cc4)cnc23)ccn1`, the AC50 was 20 µM (active).
Still for that read-out and setting: the figure for `COc1ccc2[nH]c([S@@](=O)Cc3ncc(C)c(OC)c3C)nc2c1` is 47.9 µM (active); for `Oc1cc(O)c2c(c1)O[C@H](c1ccc(O)c(O)c1)[C@@H](O)C2` it is 167 µM (active).
Same read-out and setting: in the case of `Nc1cccc2c1C(=O)N(C1CCC(=O)NC1=O)C2=O` (configuration not stated) it was 0.281 µM (active).

A further experiment has as its system SRY-box transcription factor 17 (SOX17) Protein Expression, Deisenroth Lab, SOX17 (gene 64321). The experiment can be described thus: CCTE_Deisenroth_DEVTOX-GLR_Pluri_SOX17: CCTE's DevTox GLR-Pluri Assay Evaluation of SRY-box transcription factor 17 (SOX17) Protein Expression, Deisenroth Lab (AID 2284427; active means hit-call score of the fitted dose curve at least 0.9, where 1 is the maximum). The method in brief: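 The endpoint is SOX17+ cells as a fraction of cell count, corrected for the 0.2% DMSO control and obtained by high-content fluorescence imaging of fixed cells. Cells were RUES2-GLR under a 48-hour endoderm differentiation, dosed twice at 24-hour intervals over 1 nM–200 uM.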
For the compound `c1cc(-c2cnn3cc(-c4ccc(OCCN5CCCCC5)cc4)cnc23)ccn1`, the compound was classed as inactive.
For the compound `COc1ccc2[nH]c([S@@](=O)Cc3ncc(C)c(OC)c3C)nc2c1`, the AC50 was 54 µM (active).
For `Nc1cccc2c1C(=O)N(C1CCC(=O)NC1=O)C2=O` (configuration not stated), the result was inactive.

The next experiment has as its system SRY-box transcription factor 2 (SOX2) Protein Expression, Deisenroth Lab, SOX2 (gene 6657). The experiment can be described thus: CCTE_Deisenroth_DEVTOX-GLR_Pluri_SOX2: CCTE's DevTox GLR-Pluri Assay Evaluation of SRY-box transcription factor 2 (SOX2) Protein Expression, Deisenroth Lab (AID 2284428). As to the method:
CCTE_Deisenroth_DEVTOX-GLR_Pluri assay is a cell-based, multiplex-readout assay that uses RUES2-GLR, a human pluripotent cell line, with measurements taken at 48 hours after chemical dosing in a 384-well microplateCCTE_Deisenroth_DEVTOX-GLR_Pluri_SOX2 is 1 of 4 assay components calculated from the CCTE_Deisenroth_DEVTOX-GLR_Pluri assay and it measures an the percentage of cells in an pluripotent state. Using a type of inducible fluorescent protein reporter, gain-of-signal activity can be used to understand changes in gene expression with fluorescent microscopy. The percentage of SOX2+ cells are determined by calculating the number of SOX2+ cells divided by the cell count. To generalize the intended target to other relatable targets, this assay component is annotated to the transcription factor intended target family, where the subfamily is SRY-related HMG-box.Data from the assay component CCTE_Deisenroth_DEVTOX-GLR_Pluri_SOX2 was analyzed as 1 assay endpoint. The endpoint is the percent change in the SOX2+ cell population relative to the 0.2% DMSO control in the CCTE_Deisenroth_DEVTOX-GLR_Pluri assay. Furthermore, this assay endpoint can be referred to as a primary readout, because this assay has produced multiple assay endpoints where this one serves as a measure of […].
as §1
For the compound `c1cc(-c2cnn3cc(-c4ccc(OCCN5CCCCC5)cc4)cnc23)ccn1`, the AC50 was 3.94 µM (active).
Turning to `COc1ccc2[nH]c([S@@](=O)Cc3ncc(C)c(OC)c3C)nc2c1`, the AC50 is 66.6 µM (active).
Same read-out and setting: the figure for `Oc1cc(O)c2c(c1)O[C@H](c1ccc(O)c(O)c1)[C@@H](O)C2` is 5.13 µM (active).
For `Nc1cccc2c1C(=O)N(C1CCC(=O)NC1=O)C2=O` (configuration not stated), the concentration at half-maximal activity (AC50) was 1.04 µM (active).

Source of the values: PubChem BioAssay (EPA / NIEHS).
